The target of the first assay is ERICH1. Put plainly: pooled miR-30 sensor sort-seq; sequence = guide strand. The following applies: shRNA.
Consider TATACATTTAACTTAACAGAAT, for which the sensor-assay potency score (higher = more potent) was -1.58. Regarding TTATGCTTCCTAATTCTTCTTC, the sensor-assay potency score (higher = more potent) amounted to 0.311. TTTATTTTTGCTTATTGTGGTG: the sensor-assay potency score (higher = more potent) was -0.386. Sequence TTCATTGCTGCTGTCCTCGGGC displayed a sensor-assay potency score (higher = more potent) of 0.0342. Still for that read-out and setting: with TTCTTTGATTTATGCTTCCTAA the figure was -1.05; with TCTCTCAGTATCTTGCAGGAGC, -0.55. On to TTTCATTGGTAATTGTATCATC, for which the sensor-assay potency score (higher = more potent) was -0.447.

TATTGTGGTGCCATCTGTGTGC registered a sensor-assay potency score (higher = more potent) of 0.019.

A further assay addresses ERMAP. The assay is described as above. The following applies: shRNA.
Take TCTCTCACTAGCACCGTCCTCC: the sensor-assay potency score (higher = more potent) came to 0.0369.

For TTGTAGAAAGAGATGACTCCTG, the sensor-assay potency score (higher = more potent) came out at 0.279. Still for that read-out and setting: for TAGTAAAGAAGAGTTCACCTTG the value was 0.291; for TTTTGCTCTTCTTTGCTTCCAG, 0.153; for TTTCTTGACAGCTTTATGGAGT, 0.273. On to TCAGACATCGGTAAGACCCTTG, for which the sensor-assay potency score (higher = more potent) was determined as 0.421. With TTCAACTTCAGTTCACTCCGGA, the sensor-assay potency score (higher = more potent) was found to be 0.912. In turn, TATTGCAGTACAATGGTCTTGT gave a sensor-assay potency score (higher = more potent) of 0.896.

Sequence TTACACATCTTTGGTCCTCAGA yielded a sensor-assay potency score (higher = more potent) of -0.674. TAGTTCTGAACAAATGACTAGA registered a sensor-assay potency score (higher = more potent) of -0.0154. As for TTTGCTCTTCTTTGCTTCCAGA, the sensor-assay potency score (higher = more potent) was -0.875. The same measure, in the same setting: with TTTACTCAGATTTCCAACTTGG the figure was 0.208.

In the next assay the target is ESPNL. Described as above. The following applies: shRNA.
Regarding TTACATCTTCTTGAGTGTCCGT, the sensor-assay potency score (higher = more potent) came out at 0.428.

Sequence TACATCTTCTTGAGTGTCCGTC returned a sensor-assay potency score (higher = more potent) of 0.148.

Turning to TGCCACAACAGAACAGTCCCGC, the sensor-assay potency score (higher = more potent) turned out to be 0.291. Regarding TTATTTAGCAAACACATGTTCA, the sensor-assay potency score (higher = more potent) is -0.54. For TAGCAAACACATGTTCAGCTTC, the sensor-assay potency score (higher = more potent) was 0.322. In turn, TTTATTTAGCAAACACATGTTC showed a sensor-assay potency score (higher = more potent) of -0.167. TTTTACATCTTCTTGAGTGTCC: the sensor-assay potency score (higher = more potent) came to 0.799. TGAGTCTGTGAGTACCTCCAGG yielded a sensor-assay potency score (higher = more potent) of -0.966.

In the case of TGCACCAAGAACTTGACGCAGT, the sensor-assay potency score (higher = more potent) is -1.02. On to TCCTCTTCTTCCATCCTCCAGG, for which the sensor-assay potency score (higher = more potent) is -1.74. In the case of TTCAGCAGCAGGGACAGGCTGC, the sensor-assay potency score (higher = more potent) is -0.751.

Take TCGGTGAATGTGACCAGCCAGA: the sensor-assay potency score (higher = more potent) was -1.22.

The target in the next assay is ESR2. The description is as above. Particulars: shRNA.
For the sequence TTTTATCGATTGTACACTGATT, the sensor-assay potency score (higher = more potent) was -1.06. Turning to TCCAAGTTAGTGACATTGCTGG, the sensor-assay potency score (higher = more potent) was found to be 0.101. As to TTGTACACTGATTTGTAGCTGG, the sensor-assay potency score (higher = more potent) was found to be 0.245.

The sequence AAATATAATCATTATGTCCTTG came in with a sensor-assay potency score (higher = more potent) of -0.156. For the sequence TTTAACTCTCGAAACCTTGAAG, the sensor-assay potency score (higher = more potent) is -0.511.

Turning to TTACAGGTAAGGTGTGTTCTAG, the sensor-assay potency score (higher = more potent) was -0.694. Same read-out and setting: for ATCATGTGTACCAACTCCTTGT the value was -0.273; for ATCATTAACACCTCCATCCAAC, -1.05.

The record behind these values is the OligoGym collection.
Note: reference of the scale not given here.
